The supplement of paper PMC10849652
The full data set covers some 7,900 targets. This sample favours those with a hit. About 0.6% of all pairs of compound and target were hits.

Compound: c1cn2cc(-c3ccc4cn[nH]c4c3)nc(Nc3ccc(N4CCOCC4)cc3)c2n1 [entospletinib]
Experiment: log2 fold change, soluble protein after heating vs DMSO (PISA); higher = thermal stabilisation; K562 cells, 10 uM, 30 min; active = over 0.2 and 3.5 SD of the protein, either way, in both replicates (recomputed)
In short: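 K562 cells at 2×10^6 cells/mL were exposed to 10 μM compound for 30 min, then aliquots were heated for 3 min across 48°C-58°C, pooled, and extracted in PBS containing 0.5% NP-40 at 4°C. The supernatant after 21,000xg for 90 min was taken as soluble protein and measured by TMTpro 16plex LC-MS/MS with channel sums equalised. Thermal stability is reported relative to control samples, with values from duplicates. Fold changes are given on a log2 scale.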

Chain of UniProt Q9Y5B8 (Q9Y5B8 whole entry, looked up): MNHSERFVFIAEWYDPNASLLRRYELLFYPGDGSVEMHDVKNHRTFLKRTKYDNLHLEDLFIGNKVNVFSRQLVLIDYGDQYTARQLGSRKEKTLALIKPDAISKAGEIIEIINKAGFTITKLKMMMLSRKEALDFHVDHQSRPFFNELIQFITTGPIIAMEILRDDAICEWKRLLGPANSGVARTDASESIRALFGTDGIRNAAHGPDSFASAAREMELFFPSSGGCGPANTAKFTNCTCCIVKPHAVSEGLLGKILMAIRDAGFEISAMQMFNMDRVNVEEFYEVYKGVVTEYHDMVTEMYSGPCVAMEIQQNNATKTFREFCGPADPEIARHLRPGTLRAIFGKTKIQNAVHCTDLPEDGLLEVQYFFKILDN
Chain of UniProt P48645 (P48645 whole entry, looked up): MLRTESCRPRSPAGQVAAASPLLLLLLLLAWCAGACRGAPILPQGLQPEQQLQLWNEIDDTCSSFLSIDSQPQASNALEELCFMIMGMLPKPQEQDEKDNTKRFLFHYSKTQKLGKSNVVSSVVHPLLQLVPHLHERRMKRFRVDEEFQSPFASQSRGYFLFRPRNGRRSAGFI
Chain of UniProt O95747 (O95747 whole entry, looked up): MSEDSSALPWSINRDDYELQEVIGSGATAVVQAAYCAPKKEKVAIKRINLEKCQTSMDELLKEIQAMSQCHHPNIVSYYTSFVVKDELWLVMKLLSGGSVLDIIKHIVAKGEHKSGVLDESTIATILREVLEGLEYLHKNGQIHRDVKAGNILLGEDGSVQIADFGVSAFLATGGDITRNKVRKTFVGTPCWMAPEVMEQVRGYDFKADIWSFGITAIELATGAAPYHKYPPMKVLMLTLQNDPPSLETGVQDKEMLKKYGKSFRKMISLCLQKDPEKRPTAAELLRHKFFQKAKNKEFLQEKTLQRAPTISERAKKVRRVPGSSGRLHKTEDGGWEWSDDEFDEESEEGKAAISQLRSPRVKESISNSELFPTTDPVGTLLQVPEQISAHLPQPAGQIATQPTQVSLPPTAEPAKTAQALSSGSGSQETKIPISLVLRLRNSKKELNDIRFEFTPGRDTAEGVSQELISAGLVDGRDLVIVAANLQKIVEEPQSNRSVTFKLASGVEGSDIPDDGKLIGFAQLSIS
Chain of UniProt Q00013 (Q00013 whole entry, looked up): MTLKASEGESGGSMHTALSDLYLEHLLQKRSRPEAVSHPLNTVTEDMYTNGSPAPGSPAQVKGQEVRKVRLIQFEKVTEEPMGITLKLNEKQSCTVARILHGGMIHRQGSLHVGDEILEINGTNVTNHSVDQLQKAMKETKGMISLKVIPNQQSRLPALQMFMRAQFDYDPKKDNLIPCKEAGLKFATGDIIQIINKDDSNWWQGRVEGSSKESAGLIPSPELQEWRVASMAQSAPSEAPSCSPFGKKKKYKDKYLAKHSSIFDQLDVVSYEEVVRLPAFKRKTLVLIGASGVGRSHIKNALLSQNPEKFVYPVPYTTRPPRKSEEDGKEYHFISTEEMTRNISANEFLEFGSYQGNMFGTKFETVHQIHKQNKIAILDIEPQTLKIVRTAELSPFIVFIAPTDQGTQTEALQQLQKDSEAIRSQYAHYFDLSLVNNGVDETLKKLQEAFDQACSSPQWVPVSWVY
Chain of UniProt Q68DK7 (Q68DK7 whole entry, looked up): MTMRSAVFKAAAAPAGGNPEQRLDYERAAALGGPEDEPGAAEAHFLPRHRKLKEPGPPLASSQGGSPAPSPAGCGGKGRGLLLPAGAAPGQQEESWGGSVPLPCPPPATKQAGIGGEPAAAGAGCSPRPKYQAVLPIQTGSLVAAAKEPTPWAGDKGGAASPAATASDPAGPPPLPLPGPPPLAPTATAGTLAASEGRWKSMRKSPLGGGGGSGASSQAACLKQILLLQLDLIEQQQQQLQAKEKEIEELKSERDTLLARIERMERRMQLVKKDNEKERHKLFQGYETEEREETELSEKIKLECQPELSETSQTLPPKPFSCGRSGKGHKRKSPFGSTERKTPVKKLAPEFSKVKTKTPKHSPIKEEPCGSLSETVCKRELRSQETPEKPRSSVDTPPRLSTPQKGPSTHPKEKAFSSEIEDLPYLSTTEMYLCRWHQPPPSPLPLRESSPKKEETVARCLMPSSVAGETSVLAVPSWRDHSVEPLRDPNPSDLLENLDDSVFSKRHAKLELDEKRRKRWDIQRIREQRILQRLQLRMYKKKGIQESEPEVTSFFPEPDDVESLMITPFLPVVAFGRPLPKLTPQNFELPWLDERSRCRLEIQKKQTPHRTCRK
Chain of UniProt P22059 (P22059 whole entry, looked up): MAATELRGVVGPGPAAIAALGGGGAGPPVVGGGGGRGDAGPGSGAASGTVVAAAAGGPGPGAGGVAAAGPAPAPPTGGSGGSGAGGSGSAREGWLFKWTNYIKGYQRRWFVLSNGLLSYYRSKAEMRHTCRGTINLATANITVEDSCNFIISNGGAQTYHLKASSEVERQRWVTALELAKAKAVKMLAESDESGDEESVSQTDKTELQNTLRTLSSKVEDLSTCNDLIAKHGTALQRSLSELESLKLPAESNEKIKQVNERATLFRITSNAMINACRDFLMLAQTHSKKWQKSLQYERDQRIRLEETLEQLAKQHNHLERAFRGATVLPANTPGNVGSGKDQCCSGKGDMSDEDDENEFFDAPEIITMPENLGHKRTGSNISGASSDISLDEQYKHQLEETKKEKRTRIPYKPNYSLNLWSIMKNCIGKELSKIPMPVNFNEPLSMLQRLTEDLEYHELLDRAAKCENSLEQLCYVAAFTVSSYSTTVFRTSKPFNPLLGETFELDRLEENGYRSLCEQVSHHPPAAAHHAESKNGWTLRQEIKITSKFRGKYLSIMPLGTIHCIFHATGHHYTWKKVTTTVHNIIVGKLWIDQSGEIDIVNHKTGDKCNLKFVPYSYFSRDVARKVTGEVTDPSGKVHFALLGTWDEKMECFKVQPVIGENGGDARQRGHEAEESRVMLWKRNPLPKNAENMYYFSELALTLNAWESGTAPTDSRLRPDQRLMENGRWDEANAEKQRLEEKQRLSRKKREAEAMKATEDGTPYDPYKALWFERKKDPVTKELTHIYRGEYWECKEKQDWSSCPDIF
Chain of UniProt P57740 (P57740 whole entry, looked up): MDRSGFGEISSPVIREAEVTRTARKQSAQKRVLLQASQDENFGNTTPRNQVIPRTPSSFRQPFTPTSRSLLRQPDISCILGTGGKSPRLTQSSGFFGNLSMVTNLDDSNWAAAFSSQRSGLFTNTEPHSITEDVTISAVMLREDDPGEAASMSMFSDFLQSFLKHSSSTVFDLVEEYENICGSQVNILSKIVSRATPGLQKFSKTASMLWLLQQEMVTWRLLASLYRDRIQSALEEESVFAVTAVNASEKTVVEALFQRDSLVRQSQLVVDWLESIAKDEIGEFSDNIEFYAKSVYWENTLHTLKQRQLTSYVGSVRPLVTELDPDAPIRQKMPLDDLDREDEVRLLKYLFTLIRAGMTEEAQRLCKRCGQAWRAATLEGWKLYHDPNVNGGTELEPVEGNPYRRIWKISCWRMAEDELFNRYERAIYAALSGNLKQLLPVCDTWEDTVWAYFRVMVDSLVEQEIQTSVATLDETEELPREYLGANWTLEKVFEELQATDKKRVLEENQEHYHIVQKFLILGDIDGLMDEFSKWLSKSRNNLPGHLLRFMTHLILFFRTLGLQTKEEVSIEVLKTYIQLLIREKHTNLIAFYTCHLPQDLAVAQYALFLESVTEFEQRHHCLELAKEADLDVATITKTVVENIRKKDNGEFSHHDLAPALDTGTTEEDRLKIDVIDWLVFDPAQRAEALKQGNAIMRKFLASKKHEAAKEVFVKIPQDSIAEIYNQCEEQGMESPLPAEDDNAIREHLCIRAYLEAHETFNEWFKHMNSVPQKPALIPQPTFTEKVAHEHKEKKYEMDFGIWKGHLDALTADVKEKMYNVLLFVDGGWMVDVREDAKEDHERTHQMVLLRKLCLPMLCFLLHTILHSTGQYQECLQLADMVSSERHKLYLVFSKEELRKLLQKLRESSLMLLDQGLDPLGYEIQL
Chain of UniProt P20585 (P20585 whole entry, looked up): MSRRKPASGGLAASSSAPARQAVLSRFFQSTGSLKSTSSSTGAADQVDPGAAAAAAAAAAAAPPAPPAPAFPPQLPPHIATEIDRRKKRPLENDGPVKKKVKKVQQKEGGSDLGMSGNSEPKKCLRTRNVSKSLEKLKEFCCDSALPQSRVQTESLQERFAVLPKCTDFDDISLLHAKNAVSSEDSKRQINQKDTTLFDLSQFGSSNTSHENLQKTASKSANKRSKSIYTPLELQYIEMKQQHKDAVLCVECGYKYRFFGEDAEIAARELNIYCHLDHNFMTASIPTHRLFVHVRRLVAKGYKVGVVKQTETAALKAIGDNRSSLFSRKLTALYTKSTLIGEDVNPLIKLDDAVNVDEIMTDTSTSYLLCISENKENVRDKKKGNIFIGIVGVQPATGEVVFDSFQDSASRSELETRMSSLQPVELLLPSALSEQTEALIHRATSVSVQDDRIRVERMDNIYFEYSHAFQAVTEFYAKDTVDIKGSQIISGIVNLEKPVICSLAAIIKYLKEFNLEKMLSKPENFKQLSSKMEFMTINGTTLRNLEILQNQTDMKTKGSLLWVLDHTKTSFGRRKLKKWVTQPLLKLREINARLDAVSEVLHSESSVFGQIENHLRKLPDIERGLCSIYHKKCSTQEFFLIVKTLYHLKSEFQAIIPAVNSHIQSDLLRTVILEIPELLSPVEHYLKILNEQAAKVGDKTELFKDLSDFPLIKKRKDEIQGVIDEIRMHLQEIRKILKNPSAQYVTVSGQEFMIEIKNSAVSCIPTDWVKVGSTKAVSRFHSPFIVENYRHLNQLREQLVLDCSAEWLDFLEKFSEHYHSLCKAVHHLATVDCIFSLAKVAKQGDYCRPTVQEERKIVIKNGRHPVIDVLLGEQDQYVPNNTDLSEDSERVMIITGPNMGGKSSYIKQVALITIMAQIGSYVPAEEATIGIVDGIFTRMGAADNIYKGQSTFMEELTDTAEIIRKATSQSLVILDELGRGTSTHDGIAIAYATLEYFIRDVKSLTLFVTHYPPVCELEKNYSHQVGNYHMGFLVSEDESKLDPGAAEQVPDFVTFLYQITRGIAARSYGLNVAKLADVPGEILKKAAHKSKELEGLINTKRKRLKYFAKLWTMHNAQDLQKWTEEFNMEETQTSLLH

log2 fold change, inactive:
NMU (UniProt P48645) 0.078
NDUFB7 (UniProt P17568) -0.074
MRPS31 (UniProt Q92665) 0.065
ORC5 (UniProt O43913) 0.012
NUDT1 (UniProt P36639) 0.018
NUDT16 (UniProt Q96DE0) 0.044
NME7 (UniProt Q9Y5B8) -0.022
NUP85 (UniProt Q9BW27) 0.005
MPP1 (UniProt Q00013) 0.056
MRPS35 (UniProt P82673) 0.036
OXR1 (UniProt Q8N573) -0.019
NSMCE4A (UniProt Q9NXX6) -0.048
NRDC isoform 2 (UniProt O43847) -0.005
NEMP1 (UniProt O14524) -0.121
MSL1 (UniProt Q68DK7) -0.078
MTHFS (UniProt P49914) 0.127
MORF4L2 (UniProt Q15014) -0.038
NGLY1 (UniProt Q96IV0) 0.081
NOP58 (UniProt Q9Y2X3) 0.085
OSBP (UniProt P22059) -0.013
NOLC1 isoform 2 (UniProt Q14978) 0.062
MSH3 (UniProt P20585) -0.095
NOP56 (UniProt O00567) -0.012
MRPS15 (UniProt P82914) 0.044
NIBAN1 (UniProt Q9BZQ8) 0.055
MT-ND1 (UniProt P03886) 0.1
MT-ND4 (UniProt P03905) 0.022
NMD3 (UniProt Q96D46) -0.001
MT-ATP6 (UniProt P00846) 0.029
OXSR1 (UniProt O95747) -0.058
NPC1 (UniProt O15118) 0.023
NUP107 (UniProt P57740) -0.072
NAGPA (UniProt Q9UK23) -0.109
NUP98 (UniProt P52948) 0.003
